Records with an inconclusive call do not appear. Some structures have more than one record in an assay (separate samples or runs), and their calls can disagree. Active and inactive are the calls of the source. How the source made its calls, unless noted: active means hit-call score of the fitted dose curve at least 0.9, where 1 is the maximum; inconclusive means response in the unintended direction; inactive means score below 0.9.
Columns and labels:
[1] = TOX21_p53_BLA_p2_viability: Viability Assessment in the Tox21 HCT-116 p53 Agonism Beta-lactamase Assay, Phase 2 (AID 2283591);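 further: compound exposure lasted 16 h at 37 °C; actives lower the ATP signal meaning cytotoxicity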
Procedure, shortened: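 HCT116 p53-bla cells, 4000/well, dosed after 5 h plating (217-fold dilution of DMSO stocks) and incubated 16 h at 37C. Viability taken as cellular ATP by CellTiter-Glo luminescence after 30 min RT; signal loss marks cytotoxicity.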

[2] = TOX21_p53_BLA_p3_viability: Viability Assessment in the Tox21 HCT-116 p53 Agonism Beta-lactamase Assay, Phase 3 (AID 2283593);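 further: cells exposed to compound for 16 h before reading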
Procedure, shortened: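 HCT116 cells, 4000/well, dosed 5 h after plating by pin transfer (217-fold dilution from DMSO stock) and incubated 16 h at 37C, 5% CO2. Viability read as ATP luminescence with CellTiter-Glo after 30 min at room temperature.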

[3] = molecular target: Cellular tumor antigen p53 (Homo sapiens) (UniProt P04637); assay: TOX21_p53_BLA_p3_ratio: Tox21 HCT-116 p53 Agonism Beta-lactamase Assay, Ratio, Phase 3 (AID 2283596)
Procedure, shortened: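 HCT116 p53-bla cells (4000/well) given compound in DMSO (217-fold dilution) after 5 h, incubated 16 h at 37C. CCF4-AM substrate 2 h at room temperature; 460/530 nm emission ratio, gain fitted against DMSO.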

[4] = molecular target: Cellular tumor antigen p53 (Homo sapiens) (UniProt P04637); assay: TOX21_p53_BLA_p5_ratio: Tox21 HCT-116 p53 Agonism Beta-lactamase Assay, Ratio, Phase 5 (AID 2283599)
Procedure, shortened: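 HCT-116 p53-bla cells (4000/well) plated 5 h, dosed with compound (217-fold DMSO dilution) for 16 h at 37 C; CCF4-AM substrate 2 h at room temperature. Activity is the 460/530 nm emission ratio (405 nm excitation), fitted in gain-of-signal direction versus DMSO.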

[5] = TOX21_p53_BLA_p5_viability: Viability Assessment in the Tox21 HCT-116 p53 Agonism Beta-lactamase Assay, Phase 5 (AID 2283600)
Procedure, shortened: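 After the 460/530 nm beta-lactamase measurement, the wells received an ATP-detection luciferase reagent; signal was read 30 min later at RT. Compound treatment lasted 16 h on cells pre-incubated 5 h post-seeding.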

[6] = molecular target: Cellular tumor antigen p53 (Homo sapiens) (UniProt P04637); assay: TOX21_p53_BLA_p4_ratio: Tox21 HCT-116 p53 Agonism Beta-lactamase Assay, Ratio, Phase 4 (AID 2283601)
Procedure, shortened: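 HCT-116 p53 beta-lactamase reporter cells (4000/well) preincubated 5 h, then compound (217-fold dilution of DMSO stock) for 16 h at 37C. CCF4-AM substrate added 2 h at room temperature; 460/530 nm emission ratio fitted upward versus DMSO.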

[7] = TOX21_p53_BLA_p4_viability: Viability Assessment in the Tox21 HCT-116 p53 Agonism Beta-lactamase Assay, Phase 4 (AID 2283597);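 further: hits lower the luminescence signal meaning cytotoxicity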
Procedure, shortened: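 Following a 16 h exposure at 37C, the treated HCT116 wells were first read for the FRET ratio. They were then lysed with CellTiter-Glo, and ATP luminescence was recorded after 30 min at room temperature.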

[8] = CCTE_Harrill_HTTr_Apoptosis_MCF7: CCTE's 6-hour Apoptosis Assessment for the High-Throughput Transcriptomics (HTTr) Platform, in MCF-7 cells cultured in DMEM + 10% fetal bovine serum, Harrill Lab (AID 2284011; active means hit-call score of the fitted dose curve at least 0.9, where 1 is the maximum; inactive means score below 0.9)
Procedure, shortened: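 High-content imaging of CellEvent Caspase 3/7 Green signal follows a six-hour exposure, with eight concentrations per chemical. MCF-7 cells grown in DMEM plus 10% fetal bovine serum; activity fitted in both directions against DMSO.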

Cellular tumor antigen p53 (Homo sapiens), sequence (P04637 whole entry, looked up): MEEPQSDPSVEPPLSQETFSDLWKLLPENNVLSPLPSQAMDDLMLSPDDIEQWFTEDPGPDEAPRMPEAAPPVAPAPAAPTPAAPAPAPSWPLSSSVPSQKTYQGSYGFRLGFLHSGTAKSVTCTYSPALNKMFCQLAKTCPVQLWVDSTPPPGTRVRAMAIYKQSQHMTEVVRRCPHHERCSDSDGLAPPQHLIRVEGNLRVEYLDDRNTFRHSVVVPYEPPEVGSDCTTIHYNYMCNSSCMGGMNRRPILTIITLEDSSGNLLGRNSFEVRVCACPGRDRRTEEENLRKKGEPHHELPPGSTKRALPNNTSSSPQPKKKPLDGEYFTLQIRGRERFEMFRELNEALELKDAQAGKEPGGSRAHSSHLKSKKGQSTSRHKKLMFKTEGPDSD

Q: With COc1ccc2c(c1OC)C(=O)O[C@@H]2[C@H]1c2cc3c(cc2CCN1C)OCO3 as the compound, how does the outcome [1] read?
A: The outcome was “inactive”.

Q: What about the outcome [2] of the same compound?
A: Its outcome is “inactive”.

Q: And the outcome [3]?
A: Its outcome is “inactive”.

Q: What about the outcome [4] of the same compound?
A: Its outcome is “inactive”.

Q: And the outcome [5]?
A: Its outcome is “inactive”.

Q: And the outcome [6]?
A: The outcome was “inactive”.

Q: Which outcome [1] does the source give for O=C(Cl)C(Cl)(Cl)Cl here?
A: Its outcome is “inactive”.

Q: What about the outcome [3] of the same compound?
A: Its outcome is “inactive”.

Q: What about the outcome [7] of the same compound?
A: The outcome was “inactive”.

Q: What about the outcome [5] of the same compound?
A: Its outcome is “inactive”.

Q: And the outcome [6]?
A: The outcome was “inactive”.

Q: Which AC50 [1] does the source give for C[C@@H]1O[C@@H](O[C@@H]2C=C3CC[C@@H]4[C@H](CC[C@]5(C)[C@@H](c6ccc(=O)oc6)CC[C@]45O)[C@@]3(C)CC2)[C@H](O)[C@H](O)[C@H]1O here?
A: The AC50 was 9.27 nM (active).

Q: And the outcome [3]?
A: The outcome was “inactive”.

Q: And the AC50 [7]?
A: Its AC50 is 12.3 nM (active).

Q: And the outcome [4]?
A: Its outcome is “inactive”.

Q: And the AC50 [5]?
A: Its AC50 is 10.8 nM (active).

Q: And the outcome [6]?
A: The outcome was “inactive”.

Q: Which outcome [1] does the source give for O=[N+]([O-])c1cc(Cl)c(Cl)c(Cl)c1 here?
A: Its outcome is “inactive”.

Q: And the outcome [3]?
A: Its outcome is “inactive”.

Q: And the outcome [4]?
A: The outcome was “inactive”.

Q: And the outcome [5]?
A: The outcome was “inactive”.

Q: Which results are given for C=CC(=C)C?
A: outcome [1]: inactive; outcome [5]: inactive

Q: For CS(=O)(=O)Cl, which outcome [1] is on record?
A: Its outcome is “inactive”.

Q: And the outcome [7]?
A: The outcome was “inactive”.

Q: What about the outcome [5] of the same compound?
A: The outcome was “inactive”.

Q: What about the outcome [6] of the same compound?
A: The outcome was “inactive”.

Q: For CCCCc1c(C)nc(NCC)[nH]c1=O, which outcome [1] is on record?
A: The outcome was “inactive”.

Q: And the outcome [3]?
A: The outcome was “inactive”.

Q: What about the outcome [7] of the same compound?
A: Its outcome is “inactive”.

Q: What about the outcome [4] of the same compound?
A: The outcome was “inactive”.

Q: What about the outcome [5] of the same compound?
A: Its outcome is “inactive”.

Q: And the outcome [8]?
A: Its outcome is “inactive”.

Q: What does the source list for C[C@H]1O[C@H](OC2[C@@H](O)[C@@H](O)C(O)[C@H](O)[C@H]2O)[C@@H](N)C[C@@H]1N=C(N)C(=O)O (some centres undefined)?
A: outcome [1]: inactive; outcome [4]: inactive

Q: For C[C@H](CN1CCOCC1)C(C(=O)N1CCCC1)(c1ccccc1)c1ccccc1, which outcome [1] is on record?
A: Its outcome is “inactive”.

Q: What about the outcome [7] of the same compound?
A: Its outcome is “inactive”.

Q: What does the source list for COC(C)(C)C?
A: outcome [1]: inactive; outcome [3]: inactive; outcome [7]: inactive; outcome [4]: inactive; outcome [5]: inactive; outcome [6]: inactive

Q: With CCCBr as the compound, how does the outcome [1] read?
A: The outcome was “inactive”.

Q: And the outcome [7]?
A: Its outcome is “inactive”.

Q: What about the outcome [4] of the same compound?
A: Its outcome is “inactive”.

Q: Which results are given for c1ccc(C2(N3CCCC3)CCCCC2)cc1?
A: outcome [1]: inactive; outcome [7]: inactive; outcome [4]: inactive; outcome [5]: inactive

Q: What does the source list for COc1cc(CC(C)N)cc2c1OCO2 (centres undefined)?
A: outcome [1]: inactive; outcome [3]: inactive; outcome [7]: inactive; outcome [4]: inactive

Q: With O=C(Cl)/C=C/C(=O)Cl as the compound, how does the outcome [1] read?
A: The outcome was “inactive”.

Q: What about the outcome [4] of the same compound?
A: The outcome was “inactive”.

Q: And the outcome [5]?
A: Its outcome is “inactive”.

Q: What about the outcome [6] of the same compound?
A: The outcome was “inactive”.

Q: For N#CNC#N, which outcome [1] is on record?
A: The outcome was “inactive”.

Q: And the outcome [7]?
A: The outcome was “inactive”.

Q: What about the outcome [5] of the same compound?
A: The outcome was “inactive”.

Q: What about the outcome [6] of the same compound?
A: The outcome was “inactive”.

Q: Which outcome [1] does the source give for Nc1ccc([As](=O)(O)O)cc1 here?
A: Its outcome is “inactive”.

Q: And the outcome [3]?
A: The outcome was “inactive”.

Q: What about the outcome [7] of the same compound?
A: The outcome was “inactive”.

Q: What about the outcome [4] of the same compound?
A: The outcome was “inactive”.

Q: And the outcome [5]?
A: Its outcome is “inactive”.

Q: What about the AC50 [6] of the same compound?
A: The AC50 was 42100 nM (active).

Q: What about the outcome [6] of the same compound?
A: Its outcome is “inactive”.

Q: Which outcome [1] does the source give for Cc1nnc2n1-c1sc(CCC(=O)N3CCOCC3)cc1C(c1ccccc1Cl)=NC2 here?
A: Its outcome is “inactive”.

Q: And the outcome [3]?
A: The outcome was “inactive”.

Q: What about the outcome [7] of the same compound?
A: Its outcome is “inactive”.

Q: What about the outcome [4] of the same compound?
A: The outcome was “inactive”.

Q: What about the outcome [5] of the same compound?
A: The outcome was “inactive”.

Q: Which outcome [1] does the source give for O=[N+]([O-])c1ccccc1-c1ccccc1 here?
A: Its outcome is “inactive”.

Q: What about the outcome [3] of the same compound?
A: Its outcome is “inactive”.

Q: What about the outcome [4] of the same compound?
A: The outcome was “inactive”.

Q: And the outcome [5]?
A: Its outcome is “inactive”.

Q: Which outcome [1] does the source give for Cc1cccc(N)c1C here?
A: Its outcome is “inactive”.

Q: And the outcome [7]?
A: The outcome was “inactive”.

Q: What about the outcome [4] of the same compound?
A: The outcome was “inactive”.

Q: And the outcome [5]?
A: The outcome was “inactive”.

Q: And the outcome [6]?
A: The outcome was “inactive”.

Q: With CCC1(CC)C(=O)C=CNC1=O as the compound, how does the outcome [1] read?
A: Its outcome is “inactive”.

Q: And the outcome [3]?
A: The outcome was “inactive”.

Q: What about the outcome [7] of the same compound?
A: The outcome was “inactive”.

Q: And the outcome [4]?
A: Its outcome is “inactive”.

Q: What about the outcome [5] of the same compound?
A: The outcome was “inactive”.

Q: And the outcome [6]?
A: Its outcome is “inactive”.
